From PubChem
MARV entry inh: inhibitors of Marburg virus binding or cell entry. 1.8% of 300,000 active. Potency, µM (highest dose often 37.8 µM), without a hit: at the highest dose activity change, negative = inhibition, usual class: inhibitors. AID 540276. Marburg virus pseudotyped entry inhibition, cell reporter; calls by dose curve; tested in HEK293 cells; further: potency means the concentration at half of the fitted maximal effect
Vaccinia Venus: inhibitors of vaccinia virus (Venus reporter); Vaccinia virus Venus reporter expression, fluorescence; Potency, µM (series often up to 36.5 µM), without a hit: at the highest dose activity change, negative = inhibition, actives largely listed as inhibitors; 0.46% of 330,000 active; calls by dose curve; tested in A549 cells; further: potency means the concentration at half of the fitted maximal effect; nearly all actives have a fitted effect of over 30% in size
HCMV antiviral: inhibitors of human cytomegalovirus; activity change, negative = inhibition, % at 57.5 µM; 4.5% of 410,000 active; HFF cells, HCMV-luciferase reporter, 72 h; hits give low values; AID 1259415; in the data active means activity change below about -60%; inconclusive means no clear call, values can overlap the other calls; inactive means above about -39%
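Luciferase read-out from HCMV-luciferase-infected HFFs (MOI 1 PFU/cell) 72 h post infection at 37C; compounds added after 16 h cell attachment; activity normalized between buffer-only basal and Salinomycin (10uM) inhibitor controls.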
Vaccinia mCherry: inhibitors of vaccinia virus infection (mCherry reporter signal); 0.63% of 310,000 active; Vaccinia virus mCherry reporter infection, fluorescence; Potency, µM (series often up to 36.5 µM), for inactives: top-dose activity change, negative = inhibition, hits mostly inhibitors; calls by dose curve; tested in A549 cells; further: potency means the concentration at half of the fitted maximal effect; nearly all actives have a fitted effect of over 35% in size
Lassa entry inh: Lassa virus entry inhibition; Potency, µM (doses to about 37.9 µM), for inactives: at the top dose activity change, negative = inhibition, hits mostly inhibitors; Lassa virus pseudotype entry inhibition, cell reporter; 1.2% of 300,000 active; AID 540256; calls by dose curve; tested in HEK293 cells; further: potency means the concentration at half of the fitted maximal effect; nearly all actives have a fitted effect of over 50% in size
FMDV antiviral: blocks foot and mouth disease virus. FMDV antiviral cell-based qHTS. Potency, µM (highest dose often 57.9 µM), for the others: at the top dose activity change, negative = inhibition, hits mostly inhibitors. 1.2% of 410,000 active. AID 1159524; calls by dose curve; tested in HEK293T cells; further: read-out not given here; potency means the concentration at half of the fitted maximal effect; nearly all actives have a fitted effect of over 45% in size
Active calls of the source: *; [ ] = remark or other dose. Shown are actives, neighbours in structure and some others; about 6.5% of the full set was active somewhere. On the % scale 0 is the no-effect control and ±100 the full control effect.

Screening CCc1cccc(CC)c1NC(=O)C(CC)n1nc(C)n2c(cc3cc(C)ccc32)c1=O (configuration not stated) returned MARV entry inh 4.2%[46.1 µM], Vaccinia Venus -15.3%, HCMV antiviral -0.9, Vaccinia mCherry -18.4%, Lassa entry inh 12.7%[46.1 µM] and FMDV antiviral -7.0%.
Screening S=c1[nH]c(-c2ccc(Cl)cc2)cs1 returned MARV entry inh 0.4%[46.1 µM], Vaccinia Venus -2.3%, HCMV antiviral -62.5*, Vaccinia mCherry -14.6% and FMDV antiviral 8.7%.
For Cc1ccc(Cn2ccnc2SCC(=O)NC2CCCC2)cc1 the results were MARV entry inh -3.8%, Vaccinia Venus -5.5%, HCMV antiviral -14.7, Vaccinia mCherry -5.4%, Lassa entry inh 15.2% and FMDV antiviral -4.8%.
`Cc1ccc(OCCn2c(C3CC(=O)N(Cc4ccc(F)cc4)C3)nc3ccccc32)c(C)c1` (configuration not stated) gave MARV entry inh inconclusive, Vaccinia Venus inconclusive, HCMV antiviral -91.6*, Vaccinia mCherry -10.2%, Lassa entry inh inconclusive and FMDV antiviral -28.1%.
Screening CCOC(=O)c1c(S(=O)(=O)N2CCCC(C(=O)NCc3ccccc3OC)C2)c(C)n(C)c1C (configuration not stated) returned Vaccinia Venus -7.2%, HCMV antiviral 21.2, Vaccinia mCherry -11.5%, Lassa entry inh -2.3%[46.1 µM] and FMDV antiviral -5.4%.
For Cc1ccc(Nc2nc3ccccc3[nH]2)nc1 the results were MARV entry inh inconclusive, Vaccinia Venus inconclusive, HCMV antiviral -76.6*, Vaccinia mCherry inconclusive, Lassa entry inh inconclusive and FMDV antiviral inconclusive.
Screening O=S(c1ccc2ccccc2c1)c1cnns1 (configuration not stated) returned MARV entry inh inconclusive, Vaccinia Venus 10µM*, HCMV antiviral -67.7*, Lassa entry inh inconclusive and FMDV antiviral inconclusive.
CCCCCCn1c(=O)n2n(c1=O)C[C@]1(OC(=O)NC3CCCC3)CN(S(=O)(=O)c3ccc(C)cc3)C[C@]1(O)C2 was read as Vaccinia Venus inconclusive, HCMV antiviral -12.5, Vaccinia mCherry -0.7% and FMDV antiviral 0.0%.
CN(Cc1ccccc1)C(=O)c1[nH]cnc1C(=O)Nc1ccc(Cl)cc1 was read as Vaccinia Venus inconclusive, HCMV antiviral -31.2, Vaccinia mCherry inconclusive and FMDV antiviral 0.0%.
For Cc1cc(C)cc(-n2c3ccc(NC(=O)Cc4cccc5ccccc45)cc3c(=O)n2C)c1 the results were Vaccinia Venus -27.5%, HCMV antiviral -70.5*, Vaccinia mCherry 5.7% and FMDV antiviral -5.8%.
CC(CNC(=O)c1cc(COc2ccc3ncccc3c2)on1)c1ccccc1 (configuration not stated) was read as MARV entry inh inconclusive, Vaccinia Venus -23.6%, HCMV antiviral -76.0*, Vaccinia mCherry -6.9%, Lassa entry inh inconclusive and FMDV antiviral inconclusive.
For O=C(NC1CCN(S(=O)(=O)c2cccc([N+](=O)[O-])c2)CC1)C1CCCCC1 the results were MARV entry inh -2.4%[46.1 µM], Vaccinia Venus -4.4%, HCMV antiviral 9.5, Vaccinia mCherry -2.2%, Lassa entry inh 4.5% and FMDV antiviral 0.0%.
Screening N#Cc1c(Br)n(C2OC(CO)C(O)C2O)c2ncnc(N)c12 (configuration not stated) returned MARV entry inh inconclusive, Vaccinia Venus 12.6µM*, HCMV antiviral -94.9*, Vaccinia mCherry inconclusive, Lassa entry inh inconclusive and FMDV antiviral 7.7%.
Cc1cc(S(=O)(=O)N2CCN(c3ccccc3F)CC2)ccc1-n1cnnn1 was read as MARV entry inh inconclusive, Vaccinia Venus -28.1%, HCMV antiviral -77.2*, Vaccinia mCherry -28.1%, Lassa entry inh -1.7% and FMDV antiviral inconclusive.
Cc1ccc2[nH]cc(C(c3ccccc3)c3ccc(Cl)s3)c2c1 (configuration not stated) was read as MARV entry inh inconclusive, Vaccinia Venus -3.1%, HCMV antiviral inconclusive, Vaccinia mCherry -5.2%, Lassa entry inh 25.9%[46.1 µM] and FMDV antiviral inconclusive.
Screening Cc1ccccc1N1CC(C(=O)O)CC1=O (configuration not stated) returned MARV entry inh 0.6%, Vaccinia Venus -5.2%, HCMV antiviral -84.9*, Vaccinia mCherry -20.4%, Lassa entry inh -16.9% and FMDV antiviral 23.7%.
CCCCNc1c(-c2ccc(-c3ccc(C(C)=O)cc3)c(OC)c2)nc2cc(C)ccn12 was read as Vaccinia Venus inconclusive, HCMV antiviral -92.9*, Vaccinia mCherry inconclusive and FMDV antiviral inconclusive.
